Test results as given in paper PMC7862700, “An all-to-all approach to the identification of sequence-specific readers for epigenetic DNA modifications on cytosine”.

Columns and labels:
Test in all cases: DAPPL (digital affinity profiling via proximity ligation, sequencing); 10 mM Tris-HCl pH 7.5, 50 mM NaCl, 1 mM DTT, 4% glycerol, room temperature, 30 min; GST-TFs on glutathione beads, 16-mer random dsDNA library, 0.1% formaldehyde crosslink after washing; high values mean tight binding
Conditions in all cases: protein: recombinant; tags: N-terminal GST; dsDNA, one strand shown
ERF = biological target: T1, ERF (Homo sapiens, UniProt P50548 1-548)
T1 sequence: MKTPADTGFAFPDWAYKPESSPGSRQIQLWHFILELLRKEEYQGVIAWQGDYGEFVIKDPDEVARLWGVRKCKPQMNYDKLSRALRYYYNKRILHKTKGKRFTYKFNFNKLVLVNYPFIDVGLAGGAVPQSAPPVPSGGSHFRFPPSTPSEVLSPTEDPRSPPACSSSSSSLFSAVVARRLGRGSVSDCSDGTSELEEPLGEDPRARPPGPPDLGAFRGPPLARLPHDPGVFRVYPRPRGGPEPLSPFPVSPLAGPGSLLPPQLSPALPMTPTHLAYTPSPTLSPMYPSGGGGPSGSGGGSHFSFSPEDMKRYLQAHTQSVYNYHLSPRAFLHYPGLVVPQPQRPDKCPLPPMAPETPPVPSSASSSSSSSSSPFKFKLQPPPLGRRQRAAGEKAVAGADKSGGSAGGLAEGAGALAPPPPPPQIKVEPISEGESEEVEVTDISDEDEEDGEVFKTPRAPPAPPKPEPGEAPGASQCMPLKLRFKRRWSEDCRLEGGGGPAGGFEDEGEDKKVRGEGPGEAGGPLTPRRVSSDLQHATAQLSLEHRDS
In short: (§1)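 Human transcription factors carrying a GST fusion were produced in yeast, bound to glutathione beads, tagged with DNA barcodes and pooled together with a tag-only sample. Each pool was held with 200 nmole of a random double-stranded 16-mer DNA library in Tris/NaCl/DTT/glycerol buffer for 30 min at room temperature, then washed, crosslinked in 0.1% formaldehyde, proximity-ligated with BsaI/T4 ligase (1 h, 37 °C), PCR-amplified and sequenced on an Illumina NextSeq500. Binding signal is the read frequency of each hexamer for a given factor divided by its frequency in the tag-only sample.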

ETV3L = biological target: T2, ETV3L (Homo sapiens, UniProt Q6ZN32 1-361)
T2 sequence: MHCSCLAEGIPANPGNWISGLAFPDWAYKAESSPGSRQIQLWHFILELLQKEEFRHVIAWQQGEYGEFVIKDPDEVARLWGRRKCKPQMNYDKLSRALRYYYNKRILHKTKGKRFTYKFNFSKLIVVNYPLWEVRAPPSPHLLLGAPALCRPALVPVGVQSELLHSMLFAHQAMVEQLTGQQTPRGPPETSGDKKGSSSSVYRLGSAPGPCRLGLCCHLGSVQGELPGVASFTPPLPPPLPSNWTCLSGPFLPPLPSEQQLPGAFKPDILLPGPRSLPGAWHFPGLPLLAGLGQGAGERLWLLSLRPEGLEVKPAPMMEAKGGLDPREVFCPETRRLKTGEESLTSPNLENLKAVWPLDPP
In short: as §1

ETS2 = biological target: T3, ETS2 (Homo sapiens, UniProt P15036 1-469)
T3 sequence: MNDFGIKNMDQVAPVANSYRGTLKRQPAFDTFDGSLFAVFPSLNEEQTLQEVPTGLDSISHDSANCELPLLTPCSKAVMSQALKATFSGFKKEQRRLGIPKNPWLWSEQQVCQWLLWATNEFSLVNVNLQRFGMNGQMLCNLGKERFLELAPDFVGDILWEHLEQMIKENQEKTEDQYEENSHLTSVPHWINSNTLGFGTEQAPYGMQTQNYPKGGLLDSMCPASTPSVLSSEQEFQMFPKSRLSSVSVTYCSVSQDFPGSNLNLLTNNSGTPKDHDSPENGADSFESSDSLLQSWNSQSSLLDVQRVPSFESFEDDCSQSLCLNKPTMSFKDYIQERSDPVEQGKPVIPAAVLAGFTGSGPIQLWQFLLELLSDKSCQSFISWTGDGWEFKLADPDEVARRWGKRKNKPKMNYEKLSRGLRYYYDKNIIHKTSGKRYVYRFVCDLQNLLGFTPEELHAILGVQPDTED
In short: as §1

SPDEF = biological target: T4, SPDEF (Homo sapiens, UniProt O95238 1-335)
T4 sequence: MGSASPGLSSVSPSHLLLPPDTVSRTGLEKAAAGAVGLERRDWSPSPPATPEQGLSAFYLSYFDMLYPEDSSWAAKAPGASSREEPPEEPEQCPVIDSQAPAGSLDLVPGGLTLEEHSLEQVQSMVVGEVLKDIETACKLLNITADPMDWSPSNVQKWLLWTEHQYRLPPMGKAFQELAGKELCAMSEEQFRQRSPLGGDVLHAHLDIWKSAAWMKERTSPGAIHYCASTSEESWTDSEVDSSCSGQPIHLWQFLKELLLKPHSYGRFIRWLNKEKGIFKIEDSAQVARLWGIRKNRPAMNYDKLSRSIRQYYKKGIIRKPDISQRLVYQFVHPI
In short: as §1

ETV7 = biological target: T5, ETV7 (Homo sapiens, UniProt Q9Y603 1-341)
T5 sequence: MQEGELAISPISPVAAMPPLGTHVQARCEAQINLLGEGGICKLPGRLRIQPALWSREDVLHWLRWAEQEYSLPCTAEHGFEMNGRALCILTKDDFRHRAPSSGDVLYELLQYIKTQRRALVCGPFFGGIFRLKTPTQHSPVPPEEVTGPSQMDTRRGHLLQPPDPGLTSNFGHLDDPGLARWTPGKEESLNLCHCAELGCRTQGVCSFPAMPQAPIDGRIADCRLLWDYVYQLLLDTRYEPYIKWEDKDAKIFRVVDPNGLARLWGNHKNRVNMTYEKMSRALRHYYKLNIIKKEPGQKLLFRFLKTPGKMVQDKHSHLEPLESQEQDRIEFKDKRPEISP
In short: as §1

ELF5 = biological target: T6, ELF5 (Homo sapiens, UniProt Q9UKW6-2 1-255)
T6 sequence: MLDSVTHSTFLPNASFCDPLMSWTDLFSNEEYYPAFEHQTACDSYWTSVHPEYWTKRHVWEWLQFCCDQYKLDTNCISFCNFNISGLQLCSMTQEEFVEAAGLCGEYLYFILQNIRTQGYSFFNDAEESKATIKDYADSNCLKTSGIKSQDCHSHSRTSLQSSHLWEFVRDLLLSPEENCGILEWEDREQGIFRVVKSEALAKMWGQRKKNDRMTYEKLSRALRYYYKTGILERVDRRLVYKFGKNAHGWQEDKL
In short: as §1

ETV3 = biological target: T7, ETV3 (Homo sapiens, UniProt P41162-2 1-143)
T7 sequence: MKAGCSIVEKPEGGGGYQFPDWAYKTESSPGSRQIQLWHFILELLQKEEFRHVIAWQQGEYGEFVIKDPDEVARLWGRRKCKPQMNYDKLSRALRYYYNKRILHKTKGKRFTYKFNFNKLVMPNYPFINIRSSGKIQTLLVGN
In short: as §1

ETV6 = ETV6 (Homo sapiens, UniProt P41212 1-452)
ETV6, sequence (P41212 whole entry): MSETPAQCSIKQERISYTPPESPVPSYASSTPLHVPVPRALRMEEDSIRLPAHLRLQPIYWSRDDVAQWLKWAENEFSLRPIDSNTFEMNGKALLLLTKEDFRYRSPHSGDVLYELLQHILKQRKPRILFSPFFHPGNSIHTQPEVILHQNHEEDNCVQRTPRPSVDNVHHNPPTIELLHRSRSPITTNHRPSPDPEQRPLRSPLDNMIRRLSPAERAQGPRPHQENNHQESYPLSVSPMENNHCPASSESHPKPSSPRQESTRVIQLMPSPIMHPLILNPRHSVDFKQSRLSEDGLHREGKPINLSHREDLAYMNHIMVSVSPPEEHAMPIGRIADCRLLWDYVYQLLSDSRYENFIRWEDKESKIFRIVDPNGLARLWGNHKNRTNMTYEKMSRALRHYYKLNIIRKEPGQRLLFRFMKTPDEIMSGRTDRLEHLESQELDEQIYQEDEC
In short: as §1

Sequence | binding signal (ERF) | binding signal (ETV3L) | binding signal (ETS2) | binding signal (SPDEF) | binding signal (ETV7) | binding signal (ELF5) | binding signal (ETV3) | binding signal (ETV6)
GCGATG | 1.38 fold enrichment (6-mer frequency, TF over GST control) | 1.26 fold enrichment (6-mer frequency, TF over GST control) | 1.35 fold enrichment (6-mer frequency, TF over GST control) | 1.29 fold enrichment (6-mer frequency, TF over GST control) | 1.31 fold enrichment (6-mer frequency, TF over GST control) | 1.17 fold enrichment (6-mer frequency, TF over GST control) | 1.28 fold enrichment (6-mer frequency, TF over GST control) | 1.18 fold enrichment (6-mer frequency, TF over GST control)
CTTCAC | 1.44 fold enrichment (6-mer frequency, TF over GST control) | 1.44 fold enrichment (6-mer frequency, TF over GST control) | 1.36 fold enrichment (6-mer frequency, TF over GST control) | 1.4 fold enrichment (6-mer frequency, TF over GST control) | 1.45 fold enrichment (6-mer frequency, TF over GST control) | 1.38 fold enrichment (6-mer frequency, TF over GST control) | 1.45 fold enrichment (6-mer frequency, TF over GST control) | 1.43 fold enrichment (6-mer frequency, TF over GST control)
TCCGGC | 2.13 fold enrichment (6-mer frequency, TF over GST control) | 2.23 fold enrichment (6-mer frequency, TF over GST control) | 2.08 fold enrichment (6-mer frequency, TF over GST control) | 3.14 fold enrichment (6-mer frequency, TF over GST control) | 1.95 fold enrichment (6-mer frequency, TF over GST control) | 2.67 fold enrichment (6-mer frequency, TF over GST control) | 2.32 fold enrichment (6-mer frequency, TF over GST control) | 2.28 fold enrichment (6-mer frequency, TF over GST control)
TCACCT | 1.2 fold enrichment (6-mer frequency, TF over GST control) | 1.17 fold enrichment (6-mer frequency, TF over GST control) | 1.09 fold enrichment (6-mer frequency, TF over GST control) | 1.22 fold enrichment (6-mer frequency, TF over GST control) | 1.19 fold enrichment (6-mer frequency, TF over GST control) | 1.21 fold enrichment (6-mer frequency, TF over GST control) | 1.2 fold enrichment (6-mer frequency, TF over GST control) | 1.19 fold enrichment (6-mer frequency, TF over GST control)
GGTCTC | 2.29 fold enrichment (6-mer frequency, TF over GST control) | 2.36 fold enrichment (6-mer frequency, TF over GST control) | 2.55 fold enrichment (6-mer frequency, TF over GST control) | 1.93 fold enrichment (6-mer frequency, TF over GST control) | 2.04 fold enrichment (6-mer frequency, TF over GST control) | 2.18 fold enrichment (6-mer frequency, TF over GST control) | 2.64 fold enrichment (6-mer frequency, TF over GST control) | 1.99 fold enrichment (6-mer frequency, TF over GST control)
TGCTGG | 1.2 fold enrichment (6-mer frequency, TF over GST control) | 1.22 fold enrichment (6-mer frequency, TF over GST control) | 1.07 fold enrichment (6-mer frequency, TF over GST control) | 1.15 fold enrichment (6-mer frequency, TF over GST control) | 1.13 fold enrichment (6-mer frequency, TF over GST control) | 1.07 fold enrichment (6-mer frequency, TF over GST control) | 1.11 fold enrichment (6-mer frequency, TF over GST control) | 1.06 fold enrichment (6-mer frequency, TF over GST control)
TGCTTT | 1.29 fold enrichment (6-mer frequency, TF over GST control) | 1.11 fold enrichment (6-mer frequency, TF over GST control) | 1.07 fold enrichment (6-mer frequency, TF over GST control) | 1.02 fold enrichment (6-mer frequency, TF over GST control) | 1.19 fold enrichment (6-mer frequency, TF over GST control) | 1.15 fold enrichment (6-mer frequency, TF over GST control) | 1.14 fold enrichment (6-mer frequency, TF over GST control) | 1.1 fold enrichment (6-mer frequency, TF over GST control)
CCAATA | 1.34 fold enrichment (6-mer frequency, TF over GST control) | 1.21 fold enrichment (6-mer frequency, TF over GST control) | 1.28 fold enrichment (6-mer frequency, TF over GST control) | 1.24 fold enrichment (6-mer frequency, TF over GST control) | 1.14 fold enrichment (6-mer frequency, TF over GST control) | 1.13 fold enrichment (6-mer frequency, TF over GST control) | 1.19 fold enrichment (6-mer frequency, TF over GST control) | 1.23 fold enrichment (6-mer frequency, TF over GST control)
